Assay results as given in paper PMC7862700, “An all-to-all approach to the identification of sequence-specific readers for epigenetic DNA modifications on cytosine”.

Experiments:
Test in all cases: DAPPL (digital affinity profiling via proximity ligation, sequencing); 10 mM Tris-HCl pH 7.5, 50 mM NaCl, 1 mM DTT, 4% glycerol, room temperature, 30 min; GST-TFs on glutathione beads, 16-mer random dsDNA library, 0.1% formaldehyde crosslink after washing; high values mean tight binding
Conditions in all cases: protein: recombinant; tags: N-terminal GST; dsDNA, one strand shown
FLI1 = target: T1, FLI1 (Homo sapiens, UniProt Q01543 1-452)
T1 sequence: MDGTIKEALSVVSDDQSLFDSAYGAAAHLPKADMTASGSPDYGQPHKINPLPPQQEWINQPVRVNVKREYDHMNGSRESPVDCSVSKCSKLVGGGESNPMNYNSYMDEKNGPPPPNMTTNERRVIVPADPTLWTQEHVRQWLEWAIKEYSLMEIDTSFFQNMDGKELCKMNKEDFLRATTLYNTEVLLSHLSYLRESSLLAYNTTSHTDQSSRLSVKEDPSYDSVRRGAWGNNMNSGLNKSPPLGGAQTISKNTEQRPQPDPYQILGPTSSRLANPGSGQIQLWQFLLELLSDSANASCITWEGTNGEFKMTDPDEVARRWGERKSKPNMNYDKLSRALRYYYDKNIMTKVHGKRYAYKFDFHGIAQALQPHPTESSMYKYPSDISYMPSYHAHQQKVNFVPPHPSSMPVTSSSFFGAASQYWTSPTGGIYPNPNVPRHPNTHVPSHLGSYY
Summary of the method: (§1)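 Pools were built from human transcription factors expressed in yeast as GST fusions, captured on glutathione beads and DNA-barcoded, along with a tag-only sample. Incubation with 200 nmole of a 16-mer random double-stranded DNA library lasted 30 min at room temperature in Tris/NaCl/DTT/glycerol buffer, and was followed by washing, 0.1% formaldehyde crosslinking, proximity ligation, PCR amplification and Illumina NextSeq500 sequencing. Binding signal is the quotient of each hexamer's read frequency for a factor and its frequency for the tag-only sample.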

ELK1 = target: T2, ELK1 (Homo sapiens, UniProt P19419 1-428)
T2 sequence: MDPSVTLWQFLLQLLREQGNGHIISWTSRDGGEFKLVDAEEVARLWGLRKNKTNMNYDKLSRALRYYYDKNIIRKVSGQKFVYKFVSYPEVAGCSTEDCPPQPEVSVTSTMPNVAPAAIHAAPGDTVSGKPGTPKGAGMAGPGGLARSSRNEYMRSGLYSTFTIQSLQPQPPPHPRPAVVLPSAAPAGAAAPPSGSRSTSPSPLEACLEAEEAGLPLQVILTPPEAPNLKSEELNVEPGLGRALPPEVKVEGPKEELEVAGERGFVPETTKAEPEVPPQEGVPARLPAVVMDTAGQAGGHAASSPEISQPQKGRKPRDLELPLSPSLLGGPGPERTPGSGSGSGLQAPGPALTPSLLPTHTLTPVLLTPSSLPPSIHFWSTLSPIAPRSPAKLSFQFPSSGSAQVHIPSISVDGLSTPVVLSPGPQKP
Summary of the method: as §1

GABPA = target: T3, GABPA (Homo sapiens, UniProt Q06546 1-454)
T3 sequence: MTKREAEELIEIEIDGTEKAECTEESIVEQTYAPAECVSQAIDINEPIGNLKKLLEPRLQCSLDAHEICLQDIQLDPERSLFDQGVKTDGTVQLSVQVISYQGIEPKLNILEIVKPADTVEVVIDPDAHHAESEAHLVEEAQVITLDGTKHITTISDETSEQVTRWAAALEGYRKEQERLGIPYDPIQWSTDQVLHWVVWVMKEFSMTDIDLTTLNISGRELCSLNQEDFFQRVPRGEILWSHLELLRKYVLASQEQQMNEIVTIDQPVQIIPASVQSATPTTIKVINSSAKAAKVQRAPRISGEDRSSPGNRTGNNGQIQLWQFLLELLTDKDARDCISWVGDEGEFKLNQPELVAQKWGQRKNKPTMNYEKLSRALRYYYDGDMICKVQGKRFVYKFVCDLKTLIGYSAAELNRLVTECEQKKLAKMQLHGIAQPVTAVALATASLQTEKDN
Summary of the method: as §1

ERG = target: T4, ERG (Homo sapiens, UniProt P11308 1-479)
T4 sequence: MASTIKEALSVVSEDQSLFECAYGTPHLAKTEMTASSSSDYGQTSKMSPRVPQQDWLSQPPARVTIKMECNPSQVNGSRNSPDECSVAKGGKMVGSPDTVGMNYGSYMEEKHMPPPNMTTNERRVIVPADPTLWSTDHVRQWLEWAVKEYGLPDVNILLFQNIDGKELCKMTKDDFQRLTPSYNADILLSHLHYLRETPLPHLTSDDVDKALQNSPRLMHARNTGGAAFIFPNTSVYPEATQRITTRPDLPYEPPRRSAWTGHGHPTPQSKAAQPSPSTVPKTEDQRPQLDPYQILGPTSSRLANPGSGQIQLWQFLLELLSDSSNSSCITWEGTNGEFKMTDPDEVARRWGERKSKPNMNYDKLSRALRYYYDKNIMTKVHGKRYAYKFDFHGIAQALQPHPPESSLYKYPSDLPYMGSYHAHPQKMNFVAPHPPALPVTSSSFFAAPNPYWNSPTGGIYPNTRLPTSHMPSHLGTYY
Summary of the method: as §1

ELF1 = ELF1 (Homo sapiens, UniProt P32519 1-619)
Summary of the method: as §1

EHF = target: T5, EHF (Homo sapiens, UniProt Q9NZC4 1-300)
T5 sequence: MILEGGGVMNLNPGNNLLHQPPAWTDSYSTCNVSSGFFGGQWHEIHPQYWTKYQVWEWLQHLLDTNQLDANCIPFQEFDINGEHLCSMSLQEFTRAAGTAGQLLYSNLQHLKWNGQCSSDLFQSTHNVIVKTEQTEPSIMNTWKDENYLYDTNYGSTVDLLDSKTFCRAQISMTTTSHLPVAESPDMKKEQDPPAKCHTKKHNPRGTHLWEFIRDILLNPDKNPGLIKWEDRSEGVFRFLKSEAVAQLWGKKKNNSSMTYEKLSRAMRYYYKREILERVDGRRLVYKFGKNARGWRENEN
Summary of the method: as §1

SPI1 = SPI1 (Homo sapiens, UniProt P17947 1-270)
Summary of the method: as §1

SPIB = SPIB (Homo sapiens, UniProt Q01892 1-262)
Summary of the method: as §1

ELK3 = target: T6, ELK3 (Homo sapiens, UniProt P41970 1-407)
T6 sequence: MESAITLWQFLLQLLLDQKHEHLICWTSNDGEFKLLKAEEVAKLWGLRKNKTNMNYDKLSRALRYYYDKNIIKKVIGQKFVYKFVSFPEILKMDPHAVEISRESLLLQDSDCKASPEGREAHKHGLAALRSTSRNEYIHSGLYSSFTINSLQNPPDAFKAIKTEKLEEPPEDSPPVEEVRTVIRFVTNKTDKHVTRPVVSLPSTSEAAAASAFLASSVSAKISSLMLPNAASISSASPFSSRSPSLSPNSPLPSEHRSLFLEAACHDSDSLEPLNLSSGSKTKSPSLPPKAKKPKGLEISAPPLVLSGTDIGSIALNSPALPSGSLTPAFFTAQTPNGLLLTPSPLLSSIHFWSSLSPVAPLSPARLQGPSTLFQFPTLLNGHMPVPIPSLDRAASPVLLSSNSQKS
Summary of the method: as §1

Chain of SPIB (Q01892 whole entry): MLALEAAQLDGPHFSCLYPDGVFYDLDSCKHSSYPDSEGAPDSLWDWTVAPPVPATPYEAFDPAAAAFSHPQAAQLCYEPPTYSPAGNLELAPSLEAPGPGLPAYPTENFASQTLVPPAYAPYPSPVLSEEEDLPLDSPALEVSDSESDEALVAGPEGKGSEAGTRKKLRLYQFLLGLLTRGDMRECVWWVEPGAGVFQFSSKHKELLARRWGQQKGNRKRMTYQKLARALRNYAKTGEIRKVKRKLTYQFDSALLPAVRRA
Chain of ELF1 (P32519 whole entry): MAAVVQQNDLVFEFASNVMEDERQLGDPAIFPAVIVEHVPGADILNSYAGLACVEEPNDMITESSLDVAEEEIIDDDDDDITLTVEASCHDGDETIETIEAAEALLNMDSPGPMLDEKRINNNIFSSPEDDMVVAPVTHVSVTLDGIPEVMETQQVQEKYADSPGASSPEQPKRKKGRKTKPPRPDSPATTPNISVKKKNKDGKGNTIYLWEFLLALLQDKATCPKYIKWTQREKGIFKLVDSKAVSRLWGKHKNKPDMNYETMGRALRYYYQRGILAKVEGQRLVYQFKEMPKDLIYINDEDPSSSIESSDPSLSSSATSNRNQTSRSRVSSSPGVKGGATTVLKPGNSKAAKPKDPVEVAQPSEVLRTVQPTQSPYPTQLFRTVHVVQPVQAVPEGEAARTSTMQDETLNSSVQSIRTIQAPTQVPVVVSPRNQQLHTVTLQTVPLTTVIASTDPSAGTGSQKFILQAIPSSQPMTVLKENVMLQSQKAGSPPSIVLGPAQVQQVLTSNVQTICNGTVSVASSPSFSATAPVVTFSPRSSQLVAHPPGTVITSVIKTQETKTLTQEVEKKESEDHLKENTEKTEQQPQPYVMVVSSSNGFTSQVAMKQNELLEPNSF

| Sequence | binding signal (FLI1) | binding signal (ELK1) | binding signal (GABPA) | binding signal (ERG) | binding signal (ELF1) | binding signal (EHF) | binding signal (SPI1) | binding signal (SPIB) | binding signal (ELK3) |
| --- | --- | --- | --- | --- | --- | --- | --- | --- | --- |
| CGCTCC | 1.37 fold enrichment (6-mer frequency, TF over GST control) | 1.28 fold enrichment (6-mer frequency, TF over GST control) | 1.37 fold enrichment (6-mer frequency, TF over GST control) | 1.33 fold enrichment (6-mer frequency, TF over GST control) | 1.31 fold enrichment (6-mer frequency, TF over GST control) | 1.24 fold enrichment (6-mer frequency, TF over GST control) | 1.29 fold enrichment (6-mer frequency, TF over GST control) | 1.36 fold enrichment (6-mer frequency, TF over GST control) | 1.37 fold enrichment (6-mer frequency, TF over GST control) |
| ATCGCT | 1.09 fold enrichment (6-mer frequency, TF over GST control) | 1.09 fold enrichment (6-mer frequency, TF over GST control) | 1.09 fold enrichment (6-mer frequency, TF over GST control) | 1.01 fold enrichment (6-mer frequency, TF over GST control) | 1.04 fold enrichment (6-mer frequency, TF over GST control) | 1.08 fold enrichment (6-mer frequency, TF over GST control) | 1.02 fold enrichment (6-mer frequency, TF over GST control) | 1.14 fold enrichment (6-mer frequency, TF over GST control) | 1.1 fold enrichment (6-mer frequency, TF over GST control) |
| TTTACC | 1.28 fold enrichment (6-mer frequency, TF over GST control) | 1.2 fold enrichment (6-mer frequency, TF over GST control) | 1.24 fold enrichment (6-mer frequency, TF over GST control) | 1.18 fold enrichment (6-mer frequency, TF over GST control) | 1.23 fold enrichment (6-mer frequency, TF over GST control) | 1.31 fold enrichment (6-mer frequency, TF over GST control) | 1.17 fold enrichment (6-mer frequency, TF over GST control) | 1.21 fold enrichment (6-mer frequency, TF over GST control) | 1.37 fold enrichment (6-mer frequency, TF over GST control) |
| ACTTAA | 1.17 fold enrichment (6-mer frequency, TF over GST control) | 1.23 fold enrichment (6-mer frequency, TF over GST control) | 1.22 fold enrichment (6-mer frequency, TF over GST control) | 1.11 fold enrichment (6-mer frequency, TF over GST control) | 1.18 fold enrichment (6-mer frequency, TF over GST control) | 1.31 fold enrichment (6-mer frequency, TF over GST control) | 1.24 fold enrichment (6-mer frequency, TF over GST control) | 1.18 fold enrichment (6-mer frequency, TF over GST control) | 1.24 fold enrichment (6-mer frequency, TF over GST control) |
| TGTCTA | 1.2 fold enrichment (6-mer frequency, TF over GST control) | 1.15 fold enrichment (6-mer frequency, TF over GST control) | 1.12 fold enrichment (6-mer frequency, TF over GST control) | 1.17 fold enrichment (6-mer frequency, TF over GST control) | 1.15 fold enrichment (6-mer frequency, TF over GST control) | 1.12 fold enrichment (6-mer frequency, TF over GST control) | 1.09 fold enrichment (6-mer frequency, TF over GST control) | 1.02 fold enrichment (6-mer frequency, TF over GST control) | 1.36 fold enrichment (6-mer frequency, TF over GST control) |
| TAGTGT | 1.17 fold enrichment (6-mer frequency, TF over GST control) | 1.16 fold enrichment (6-mer frequency, TF over GST control) | 1.14 fold enrichment (6-mer frequency, TF over GST control) | 1.02 fold enrichment (6-mer frequency, TF over GST control) | 1.14 fold enrichment (6-mer frequency, TF over GST control) | 1.11 fold enrichment (6-mer frequency, TF over GST control) | 1.12 fold enrichment (6-mer frequency, TF over GST control) | 1.14 fold enrichment (6-mer frequency, TF over GST control) | 1.08 fold enrichment (6-mer frequency, TF over GST control) |
| ACTGCC | 1.47 fold enrichment (6-mer frequency, TF over GST control) | 1.44 fold enrichment (6-mer frequency, TF over GST control) | 1.44 fold enrichment (6-mer frequency, TF over GST control) | 1.44 fold enrichment (6-mer frequency, TF over GST control) | 1.42 fold enrichment (6-mer frequency, TF over GST control) | 1.46 fold enrichment (6-mer frequency, TF over GST control) | 1.48 fold enrichment (6-mer frequency, TF over GST control) | 1.41 fold enrichment (6-mer frequency, TF over GST control) | 1.3 fold enrichment (6-mer frequency, TF over GST control) |
